# Bioassay records as filed in PubChem.
# NOD2 RIPK2 PPI = inhibitors of human NOD2-RIPK2 interaction. O43353. CHO BLA complementation NOD2-RIPK2, CCF4 ratio. inhibition, % at 4.98 µM. 360,000 tested, 0.38% active; in the data active = inhibition above about 21%
# TLR4 MyD88 comp = TLR4-MyD88 interaction inhibition in cells. O00206+Q99836. HeLa CL3-4 TLR4/MyD88 BLA complementation, FRET ratio. inhibition, % at 8.4 µM. 200,000 tested, 0.18% active; in the data active = inhibition above about 25%
# TMEM16A act = mouse TMEM16A channel activation, primary screen; Q8BHY3; HEK293 TMEM16A/YFP-H148Q/I152L, iodide quench fluorescence; hits give low values; B-score at 10 µM; 340,000 tested, 0.3% active; AID 623877;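 active = fluorescence-ratio B-score plate-corrected deviation score at least 3 library SD below zero, with starting fluorescence score within 5 deviations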;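 also: channel opened by trigger with iodide after compound preincubation; score built on the fluorescence ratio of max minus min over baseline; more negative score means more quench and so TMEM16A activation or potentiation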
# GRK2 inh = inhibitors of human GRK2 displacing RNA aptamer; P25098; bead flow cytometry, FAM-aptamer displacement from GRK2; inhibition of aptamer binding, % at 10 µM; 330,000 tested, 0.59% active; AID 488847;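 active = inhibition of aptamer binding above 40%, roughly 3 SD of noise, on plates passing a quality check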;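 also: median bead fluorescence of bound FAM aptamer so fluorescent compounds give negative values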
# TLR9-MyD88 block = blocks human TLR9 binding to MyD88. Q9NR96+Q99836. CHO BLA complementation TLR9-MyD88, CCF4 FRET ratio. inhibition, % at 4.98 µM. 340,000 tested, 0.21% active. AID 504734;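 active = inhibition above the mean over all tested compounds plus 3 SD, cut at about 21% in these data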
# Target sequence (Q99836 whole entry, looked up): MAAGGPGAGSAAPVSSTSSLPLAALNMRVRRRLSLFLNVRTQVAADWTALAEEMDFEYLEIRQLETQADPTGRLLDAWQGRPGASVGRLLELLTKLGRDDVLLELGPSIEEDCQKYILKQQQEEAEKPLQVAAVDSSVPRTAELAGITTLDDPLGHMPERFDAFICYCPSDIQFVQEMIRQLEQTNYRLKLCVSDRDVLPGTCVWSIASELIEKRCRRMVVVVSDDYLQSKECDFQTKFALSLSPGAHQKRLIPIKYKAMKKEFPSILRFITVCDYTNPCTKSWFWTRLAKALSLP
# Target sequence (Q9NR96 whole entry, looked up): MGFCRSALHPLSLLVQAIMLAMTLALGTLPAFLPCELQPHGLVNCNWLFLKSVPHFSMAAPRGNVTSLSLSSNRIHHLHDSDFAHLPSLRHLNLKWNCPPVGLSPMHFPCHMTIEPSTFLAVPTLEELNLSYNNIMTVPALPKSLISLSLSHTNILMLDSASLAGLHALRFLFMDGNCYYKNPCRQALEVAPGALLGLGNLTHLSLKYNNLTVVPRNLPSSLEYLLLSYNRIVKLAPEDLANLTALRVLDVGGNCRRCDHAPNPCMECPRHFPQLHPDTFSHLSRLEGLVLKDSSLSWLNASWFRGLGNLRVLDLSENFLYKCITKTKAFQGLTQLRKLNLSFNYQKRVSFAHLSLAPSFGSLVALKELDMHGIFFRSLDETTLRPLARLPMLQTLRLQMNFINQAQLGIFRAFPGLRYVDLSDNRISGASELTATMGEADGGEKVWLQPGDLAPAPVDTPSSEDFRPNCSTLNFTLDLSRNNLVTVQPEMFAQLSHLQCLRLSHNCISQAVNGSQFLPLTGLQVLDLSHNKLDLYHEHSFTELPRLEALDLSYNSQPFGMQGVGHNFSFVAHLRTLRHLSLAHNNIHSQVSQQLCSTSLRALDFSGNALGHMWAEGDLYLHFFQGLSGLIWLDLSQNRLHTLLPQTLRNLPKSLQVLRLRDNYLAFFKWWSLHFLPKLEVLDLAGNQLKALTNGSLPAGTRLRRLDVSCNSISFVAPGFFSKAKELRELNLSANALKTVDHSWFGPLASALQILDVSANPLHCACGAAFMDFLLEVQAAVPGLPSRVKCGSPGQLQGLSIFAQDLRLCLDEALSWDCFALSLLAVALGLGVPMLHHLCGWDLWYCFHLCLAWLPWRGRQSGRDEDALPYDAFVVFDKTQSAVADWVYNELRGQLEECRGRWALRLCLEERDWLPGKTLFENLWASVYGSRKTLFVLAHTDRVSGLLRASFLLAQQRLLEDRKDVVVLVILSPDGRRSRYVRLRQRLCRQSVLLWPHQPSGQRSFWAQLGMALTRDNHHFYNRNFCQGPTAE
# TMEM16A inh = blocks the mouse calcium-activated chloride channel TMEM16A; Q8BHY3; HEK293 TMEM16A/YFP iodide influx fluorescence, ionomycin; normalized B-score (activity score, 25-100; higher = stronger inhibition) at 10 µM; 310,000 tested, 1.2% active; AID 588511;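 active = ratio plate-corrected score three or more library SD toward inhibition, starting fluorescence score within five deviations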;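 also: score derived from kinetic fluorescence span divided by baseline fluorescence per well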
# A number is an active result; - = inactive; . = no result given. Shown are actives, neighbours in structure and some others; about 2.2% of the full set was active somewhere.
SMILES,NOD2 RIPK2 PPI,TLR4 MyD88 comp,TMEM16A act,GRK2 inh,TLR9-MyD88 block,TMEM16A inh
Cn1c(N)c(-c2ccccc2)c2ccc([N+](=O)[O-])cc2c1=O,-,.,-,-,-,-
Cc1ccc(S(=O)(=O)N/N=C2/CC(c3ccccc3)Oc3ccccc32)cc1[N+](=O)[O-] (stereo unspecified),-,-,-,-,-,100
Cc1ccc(SCC(=O)N2c3ccccc3Sc3ccccc32)cc1,-,-,-,-,-,100
OC[C@@H]1CN(Cc2cccc(C(F)(F)F)c2)C[C@H](n2cnc3c(NCc4ccco4)ncnc32)O1,-,.,.,.,.,.
COc1cccc(C(O)c2nc(/C=C/c3ccc(C(F)(F)F)cc3)cs2)c1 (stereo unspecified),-,.,.,.,.,.
Cc1ccc(S(=O)(=O)NCc2ccc3c(c2)cc(C)n3C)cc1,-,-,-,-,-,-
CCOc1ccc(S(=O)(=O)N2CCC(C(=O)NCC3CCCO3)CC2)cc1Cl (stereo unspecified),-,.,-,-,-,-
Cc1ccc(-c2c3c(nc4sc(C(N)=O)c(N)c24)CCC3)cc1,-,-,-,-,-,-
COc1ccc(/C=N/NC(=O)CSc2nnc(CCCc3ccc(OC)c(C)c3)o2)cc1,-,-,-,-,-,100
COc1ccc(CNc2ccc(-c3ccccc3OC)nn2)cc1,-,-,-,-,-,-
COc1cccc(/C=C/C(=O)OCC(=O)NC2CCCCCC2)c1,-,.,.,.,-,.
C[N+](C)(C)CCOC(N)=O,-,.,-5.71,-,-,-
CCc1nc2ccc(C(=O)NCCc3c[nH]c4ccccc34)cn2c1N(C)Cc1ccc(N(C)C)cc1,-,.,.,.,.,.
COc1ccc(CC2(CO)CCN(Cc3cc4ccccc4o3)CC2)cc1,-,-,-,-,-,25
O=C(c1ccc(Cl)c(S(=O)(=O)N2CCCCC2)c1)N1CCCCC1,-,.,-,-,-,-
Cc1ccc2oc(-c3cccc(NC(=O)Cn4cnc5c(=O)n(C)c(=O)n(C)c54)c3)nc2c1,.,-,.,-,.,100
Clc1ccc(-c2nn3cnnc3s2)c(Cl)c1,-,-,-,-,-,25
COc1ccc(CSc2ccc(S(=O)(=O)N3CCCCC3)cn2)cc1F,-,.,-23,-,-,.
Cc1[nH]c(=O)[nH]c(=O)c1S(=O)(=O)Nc1cccc(C(F)(F)F)c1,-,.,-,-,-,-
O=C(NCCc1ccccc1)c1cccc(NC(=O)C2CCCC2)c1,-,.,.,.,-,.
C[C@@H]1O[C@H](C2CCCC2)Cc2[nH]c(=S)[nH]c(=O)c21,-,.,.,.,.,.
COC(=O)[C@]12CCCCC=C1N(Cc1ccc3c(c1)OCO3)C(=O)[C@H](CC(=O)NCC13CC4CC(CC(C4)C1)C3)C2,-,.,.,.,.,.
Cn1c(=O)[nH]c(=O)c2c1[nH]c(=S)n2Cc1ccc(Cl)cc1,-,.,-,-,-,-
Cc1ccc(C(=O)N2CCN(S(=O)(=O)N3CCCCC3)CC2)cc1,-,.,-,-,-,-
CCN(CC(=O)Nc1ccc(N2CCOCC2)cc1)C(=O)Cc1ccccc1,-,.,-32,-,-,.
SMILES,NOD2 RIPK2 PPI,TLR4 MyD88 comp,TMEM16A act,GRK2 inh,TLR9-MyD88 block,TMEM16A inh
Cc1ccccc1Nc1nc(Nc2ccccc2C)nc(SC2=NCCS2)n1,-,-,-,-,-,25
Nc1ccc2nc(CN3CCOCC3)[nH]c2c1,-,-,-19,-,-,-
CCN1C(=O)[C@@H]2Cc3c([nH]c4ccccc34)C(c3ccc(OC)cc3)N2C1=S (stereo partly specified),-,.,-,-,-,-
Cc1nn(-c2ccccc2)c(Cl)c1/C=C1\SC(=S)NC1=O,-,-,-,-,-,100
O=C(COC(=O)CCC(=O)c1cccs1)Nc1cccc(F)c1,-,.,-,-,-,.
CC(=O)Nc1ccc(S(=O)(=O)NCC(=O)N2CCN(S(=O)(=O)c3cccs3)CC2)cc1,-,.,-15,-,-,.
N#CC1=C(N)NC(SCc2ccccc2)=C(C#N)C12CCCC2,-,-,-5.1,-,-,-
Cc1nc2cc(C(=O)OCC(=O)NC3CCS(=O)(=O)C3)ccc2n1-c1ccccc1 (stereo unspecified),-,-,-,-,-,-
CCC(=O)c1ccc(N2CCN(C(=O)c3ccc(F)cc3)CC2)c(F)c1,-,-,-,-,-,25
O=C(Nc1ccccc1Cl)c1cc(C2CCCCN2C(=O)CCCc2ccccc2)on1 (stereo unspecified),-,.,.,.,.,.
FC(F)(F)c1cccc(Nc2cc(-c3ccccc3)nc3ncnn23)c1,-,.,-,-,-,-
CC(C)(C)c1ccc(S(=O)(=O)N2CCN(CC(=O)N3CC(=O)Nc4ccccc43)CC2)cc1,-,.,-38,-,-,.
O=C(COC(=O)C1CC2C=CC1C2)Nc1cccc(S(=O)(=O)N2CCCCCC2)c1 (stereo unspecified),-,-,-,-,-,100
O=C(O)C1C2CCC(C2)C1C(=O)NCc1ccccn1 (stereo unspecified),-,-,-,-,-,-
CC(C(=O)N1CCN(C(=O)c2ccco2)CC1)n1sc2ccccc2c1=O (stereo unspecified),-,.,-45,-,-,-
O=C(CO/N=C/c1ccc(OC(F)F)cc1)N1CCc2ccccc21,-,-,-,100,-,-
COc1cc(C2C(C#N)=C(N)Oc3c2ccc2ccccc32)ccc1OCC(=O)Nc1cccc(C)c1 (stereo unspecified),-,-,-,-,-,-
COc1ccc(OC)c(CCNC(=O)Cn2sc3nc(C)cc(C)c3c2=O)c1,.,-,.,-,.,25
COc1cc(/C=C(\C#N)C(=O)Nc2ccc(C(=O)O)cc2)ccc1OC(=O)c1cccc(F)c1,-,.,-,42,-,-
S=C1NC2(CCCCC2)NN1c1ccccc1,-,-,-5.02,-,-,-
CCOc1ccccc1C1C2C(=O)N(c3ccccc3)C(=O)C2ON1c1ccccc1 (stereo unspecified),-,-,-,94,-,-
CC(C)(C)c1ccc(S(=O)(=O)NC(=O)C2(C)CCN2C(=O)c2cccc3ccccc23)cc1 (stereo unspecified),-,.,.,.,.,.
Clc1ccc(N=c2ssnc2Cl)cc1,-,-,-,-,-,100
CCOC(=O)C1=C[C@@H](C(C)C)N(S(=O)(=O)c2ccc(C)cc2)[C@H]1c1ccc(C(F)(F)F)cc1,-,.,.,.,.,.
CCNc1c(NS(=O)(=O)c2ccc(F)c(Cl)c2)c(=O)oc2ccccc12,-,.,-,-,-,-
CO/N=C/c1ccc(N2CCN(C(=O)c3ccc(F)cc3)CC2)c([N+](=O)[O-])c1,-,-,-,-,-,100
